High-throughput results: PubChem, The Scripps Research Institute Molecular Screening Center
TTR transcr act: TTR transcription activators in neuroblastoma reporter cells, primary screen, cell-based, luminescence, SH-SY5Y, TTR promoter Gaussia luciferase | 100% = recombinant luciferase protein wells | activation, % at 16.7 µM | 92,000 compounds, 1.3% hits;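 active = activation above the mean of all tested compounds plus 3 SD, cut at about 9.5% in these data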;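 also: cells exposed to compounds for one day before reading; 0% = median of all test compound wells on the plate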
TTR inh HuH7: TTR promoter reporter inhibitors in hepatoma cells, counter-screen for TTR transcription activator project, cell-based, luminescence, HuH7 hepatoma; AID 1117279, 2014; HuH7 TTR promoter-Gaussia luciferase reporter; 1,100 compounds, 4% hits; inhibition, % at 16.7 µM; shares compounds with TTR transcr act;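 active = average inhibition above the solvent-only control wells' mean plus 3 SD, cut at about 15% in these data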;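 also: 0% = cells with DMSO only and 100% = cells with inhibitor control FD; inhibitors lower well luminescence so higher value means more inhibition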
TTR act confirm: TTR transcription activators, retest, confirmation, cell-based, luminescence, SH-SY5Y, triplicate | shares compounds with TTR transcr act | SHSY5Y TTR promoter Gaussia luciferase; 100% = purified Lucia enzyme wells, no cells | activation, % at 16.7 µM | 1,100 tested, under 10 active | AID 1117280, 2014;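 active = mean activation above a set limit taken from the earlier primary screen, cut at about 11% in these data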;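 also: 0% = DMSO-treated cells and 100% = recombinant Lucia luciferase without cells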
* hit, by the source's call. Shown is part of a subset that was picked to be rich in hits.

For COCCNC(=S)N1CCCC(CO)C1 (configuration not stated) the results were TTR transcr act 7.0.
For Cc1ccc(NC(=O)CCc2c(C)nn(-c3ccc(N4CCOCC4)nn3)c2C)cc1 the results were TTR transcr act 0.7.
CC(C(=O)Nc1ccc(C#N)cc1)N(C)CC(=O)Nc1cccc(F)c1 (configuration not stated) was read as TTR transcr act 9.9*, TTR inh HuH7 -9.4 and TTR act confirm -0.7.
For Cc1cccc(NC(=O)CSc2nnc(C)n2Cc2ccccc2)c1 the results were TTR transcr act 5.7.
COc1ccc(C)cc1NC(=O)NC(C)c1ccc2c(c1)OCO2 (configuration not stated) was read as TTR transcr act 1.7.
CCN(Cc1nc(-c2cccc(C)c2)no1)C(=O)c1ccco1 was read as TTR transcr act 0.0.
For COCCSc1ccccc1C(=O)N1CCCC(C)C1 (configuration not stated) the results were TTR transcr act 20.9*, TTR inh HuH7 -26.0 and TTR act confirm 0.1.
`CN(C)N1C(=O)C2C3C=CC(O3)C2C1=O` (configuration not stated) gave TTR transcr act 1.4.
Screening Cn1cnc([N+](=O)[O-])c1Sc1ncnc2nc[nH]c12 returned TTR transcr act 2.0.
O=C(O)C1(c2ccccc2)CCN(S(=O)(=O)c2ccc(Cl)cc2)CC1 was read as TTR transcr act 1.1.
Screening Cc1cccc(C)c1-n1nnnc1C(c1ccccc1)N1CCN(C/C=C/c2ccccc2)CC1 (configuration not stated) returned TTR transcr act -1.1.
For Cc1nc2c(C)cccc2c2c1COC2 the results were TTR transcr act -0.8.
`CCc1nc2ccc(C(=O)N3CCN(C(=O)c4ccco4)CC3)cn2c1N(C=O)Cc1ccc(OC)cc1` gave TTR transcr act 2.0.
For CN(C)C(=S)NC(=O)C12CC3CC(C)(CC(C)(C3)C1)C2 the results were TTR transcr act -2.2.
For Cc1cc(NC(=O)CCCn2nc([N+](=O)[O-])cc2C)no1 the results were TTR transcr act 2.5.
For Cc1ccccc1C(C(=O)NCc1ccco1)N(CC1CCCO1)C(=O)Cn1nnc2ccccc21 (configuration not stated) the results were TTR transcr act 12.0*, TTR inh HuH7 -4.1 and TTR act confirm -0.9.
`O=C1CCC[C@H]2C[C@H](NCc3ccc(F)cc3F)CC[C@]23CCCN13` gave TTR transcr act -0.6.
Screening C/C(Cn1nnc2ccccc21)=N\NC(=O)c1ccc(Br)cc1 returned TTR transcr act 0.3.
Cc1ccc2c(=O)n3c(nc2c1)C(Cc1ccccc1)NC(=O)c1cc2ccccc2cc1-3 (configuration not stated) was read as TTR transcr act -1.6.
Screening CCOC(=O)CSc1nc(C)[nH]c1[N+](=O)[O-] returned TTR transcr act 10.4*, TTR inh HuH7 -6.3 and TTR act confirm -0.9.
`Cc1ccc(CN[C@@H]2CC[C@@]34CCCN3C(=O)CCC[C@H]4C2)cc1` gave TTR transcr act 9.2.
For CCOCCCNC(=O)c1cc(C)nn1-c1ccccc1 the results were TTR transcr act -0.3.
C/C(=N/NC(=O)c1cccs1)c1ccc(NC(=O)COc2ccc(Cl)cc2)cc1 was read as TTR transcr act 4.1.
CSC1=NCCN1C(=O)Cc1ccc(-c2ccccc2)cc1 was read as TTR transcr act -1.2.
`Cc1ccc(N(CC(=O)NC(C)(C)C)C(=O)CCC(=O)Nc2nccs2)cc1C` gave TTR transcr act 9.7*, TTR inh HuH7 -11.3 and TTR act confirm -1.1.
`O=C(Cc1cccs1)N/N=C/c1ccccn1` gave TTR transcr act 15.3*, TTR inh HuH7 -10.5 and TTR act confirm -0.5.
Nc1ncnc(N2CCOCC2)c1N was read as TTR transcr act 0.3.
For CCc1nc2c(OCc3cccc(Cl)c3)cccn2c1N(C)C(=O)Nc1ccccc1OC the results were TTR transcr act -2.1.
Screening COc1ccccc1N1CCN(C(=O)C(Sc2ccccc2)c2ccccc2)CC1 (configuration not stated) returned TTR transcr act -3.2.
CC(C)(C)c1ccc(C2(C)NC(=O)N(CC(=O)NC3CCS(=O)(=O)C3)C2=O)cc1 (configuration not stated) was read as TTR transcr act 3.0.
`Cc1ccc(S(=O)(=O)N2C[C@H]3C(=O)C[C@@H](c4ccccc4)N(S(=O)(=O)c4cccc(C)c4)[C@H]3C[C@H]2c2ccccc2)cc1` gave TTR transcr act -0.8.
C[C@@H](N)C(=O)Nc1ccc(Cl)cc1C(=O)c1ccc[nH]1 was read as TTR transcr act 0.0.
Screening COc1ccc(-c2nc3cc(C)c(Br)c(C)n3c2CC2CCCCC2)cc1OC returned TTR transcr act 2.3.
`N=c1c2c(ccn1CCCc1ccccc1)Oc1ccc3ccccc3c1C2c1ccccc1` (configuration not stated) gave TTR transcr act -1.9.
For O=C(Nc1ccc(Br)c(C(F)(F)F)c1)[C@@H]1CC=C[C@@H]2CCN(CC3CC3)C(=O)[C@@H]21 the results were TTR transcr act -1.1.
Screening COC(=O)c1ccccc1SC1CC(=O)N(c2ccccc2)C1=O (configuration not stated) returned TTR transcr act 20.6*, TTR inh HuH7 -13.5 and TTR act confirm -0.2.
`CC(C)(C)NC(=O)CSc1nnc(-c2ccncc2)n1Cc1ccccc1` gave TTR transcr act -1.1.
`CN1C(=O)[C@H]2[C@@H](c3ccccc3)N[C@]3(CCCN(Cc4ccco4)C3=O)[C@H]2C1=O` gave TTR transcr act 10.0*, TTR inh HuH7 -6.5 and TTR act confirm 1.3.
COc1cc(OC)cc(C(=O)NCC(C)NC(=O)c2cc(OC)cc(OC)c2)c1 (configuration not stated) was read as TTR transcr act -1.2.
`CN(c1ccc(OCC(=O)N2CCN(c3ccc(F)cc3)CC2)cc1)S(=O)(=O)c1cccs1` gave TTR transcr act -2.6.
O=C(NCc1ccco1)C(c1ccccc1)N(CC1CCCO1)C(=O)Cn1nnc2ccccc21 (configuration not stated) was read as TTR transcr act 6.0.
For CC(C)C[C@@H]1COc2cc(F)ccc2S(=O)(=O)N1 the results were TTR transcr act 0.6.
For CC(OC(=O)CCC(=O)c1ccc(Cl)s1)C(=O)NC1(C#N)CCCCC1 (configuration not stated) the results were TTR transcr act -1.3.
Screening COc1cc2c(cc1OC)C(c1cccnc1)CC(=O)N2 (configuration not stated) returned TTR transcr act 0.0.
For CCCC1CCC2(CC1)CCC2OC(=S)NCc1cccc(OC)c1 (configuration not stated) the results were TTR transcr act 1.0.
Screening NC(=O)C1CCN(c2nnnn2-c2ccccc2)CC1 returned TTR transcr act 10.2*, TTR inh HuH7 -13.2 and TTR act confirm -0.6.
Screening CCCC(=O)N1CCCC1(C)C(=O)Nc1ccc2nc(C)ccc2c1 (configuration not stated) returned TTR transcr act 0.5.
For COc1ccc2sc(N(CCN(C)C)C(=O)c3ccc4ccccc4c3)nc2c1 the results were TTR transcr act 2.2.
